Test results from the supplement of paper PMC6522484.
± gives the standard deviation of the averaged measurements.

How the values were obtained:
DLD1 [1] = assay: cell viability (CellTiter-Glo) relative to plate median (fraction of plate median); higher = more viable cells; conditions: 5 µM; treatment time 24 h; reporter: 7TFP
Method in brief: (§1)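 Two independent replicates were averaged for each reported value. Library compounds were applied at a final 5 µM for 24 h to colorectal cancer cell lines stably expressing lentiviral TCF/Wnt firefly luciferase reporters. Firefly luciferase or CellTiterGlo luminescence from each well was normalised to the plate median.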

HCT116 = assay: as above; conditions: 5 µM; treatment time 24 h; reporter: TCF4/Wnt
Method in brief: as §1

SW480 [2] = assay: as above; conditions: 5 µM; treatment time 24 h; reporter: 7TFP
Method in brief: as §1

DLD1 [3] = assay: TCF/Wnt firefly luciferase reporter signal relative to plate median (fraction of plate median); higher = higher Wnt reporter signal; conditions: 5 µM; treatment time 24 h; reporter: 7TFP
Method in brief: as §1

SW480 [4] = assay: as above; conditions: 5 µM; treatment time 24 h; reporter: 7TFP
Method in brief: as §1

Row | SMILES | cell viability (DLD1 [1]) | cell viability (HCT116) | cell viability (SW480 [2]) | TCF/Wnt firefly luciferase reporter signal (DLD1 [3]) | TCF/Wnt firefly luciferase reporter signal (SW480 [4])
1 | C[C@H](CCC(=O)O)[C@H]1CC[C@H]2[C@@H]3CC[C@@H]4C[C@H](O)CC[C@]4(C)[C@H]3C[C@H](O)[C@]12C | 0.982 ± 0.025 | 1.04 ± 0.11 | 1 ± 0.024 | 1.03 ± 0.13 | 1.01 ± 0.053
2 | COc1ccc(C(=O)c2ccc(O)cc2)c(O)c1O | 1.015 ± 0.0071 | 0.971 ± 0.028 | 1.04 ± 0.078 | 1.03 ± 0.028 | 1.06 ± 0.057
3 | CC12CCC3c4ccc(OCc5ccccc5)cc4CCC3C1C[C@@H](O)[C@@H]2O (stereo not given in full) | 1.08 ± 0.085 | 0.992 ± 0.026 | 1.01 | 0.95 ± 0.14 | 0.993 ± 0.025
4 | COc1ccc(C2C(=O)c3ccccc3C2=O)cc1 | 0.997 ± 0.061 | 0.984 ± 0.08 | 1.01 ± 0.045 | 0.933 ± 0.095 | 0.94 ± 0.021
5 | CN1CCN(C2=Nc3ccccc3Oc3ccc(Cl)cc32)CC1 | 0.901 ± 0.22 | 0.971 ± 0.055 | 0.927 ± 0.0028 | 0.898 ± 0.21 | 0.89 ± 0.12
6 | Nc1nc2c(ncn2COCCO)c(=O)[nH]1 | 1 ± 0.11 | 1.01 ± 0.034 | 0.955 ± 0.078 | 0.991 ± 0.056 | 0.973 ± 0.053
7 | CCN(CC)CCCC(C)Nc1c2ccc(Cl)cc2nc2ccc(OC)cc12 (stereo not given) | 1.02 ± 0.014 | 0.886 ± 0.19 | 1.05 ± 0.014 | 1.11 ± 0.042 | 0.888 ± 0.036
8 | CC(C)CC1NC(=O)C(NC(=O)c2ncccc2O)C(C)OC(=O)C(c2ccccc2)N(C)C(=O)C(C)NC(=O)C(C(C)C(C)C)N(C)C(=O)CN(C)C(=O)C2CCCN2C1=O (single isomer, unassigned; isomere) [Neoviridogrisein II (Isomere)] | 0.904 ± 0.024 | 0.991 ± 0.07 | 1.02 ± 0.03 | 0.918 ± 0.1 | 0.937 ± 0.02
9 | CC(C)CCCCCCCCC1CC(=O)NC(CCC(=O)O)C(=O)NC(CC(C)C)C(=O)NC(CC(C)C)C(=O)NC(C(C)C)C(=O)NC(CC(=O)O)C(=O)NC(CC(C)C)C(=O)NC(CC(C)C)C(=O)O1 (stereo not given) [Surfactin B1] | 0.959 ± 0.072 | 0.925 ± 0.018 | 0.962 ± 0.038 | 0.92 ± 0.21 | 1.01 ± 0.015
10 | O=C(O)c1ccccc1Nc1ccccc1 | 1.08 ± 0.15 | 1.03 ± 0.14 | 1.04 ± 0.057 | 1.09 ± 0.099 | 0.911 ± 0.17
11 | NC(=O)N1c2ccccc2CC(=O)c2ccccc21 | 0.9 ± 0.09 | 0.847 ± 0.09 | 1.03 ± 0.014 | 1.06 | 1.1 ± 0.14
12 | CC(=O)Oc1ccc2c(c1OC(C)=O)OCC1(O)Cc3c(cc(OC(C)=O)c(OC(C)=O)c3OC(C)=O)C21 (stereo not given) | 0.96 ± 0.017 | 1.02 ± 0.074 | 0.959 ± 0.059 | 0.939 ± 0.05 | 0.9105 ± 0.0064
13 | COC(=O)C[C@H]1C2(C)CC34OC5(C)O[C@@]6([C@H](OC)C(OC(=O)C(C)C)[C@]7(C)C(/C(=C(/OC)C(C)C)C(=O)O[C@H]7c7ccoc7)[C@@]6(O5)[C@H](OC)[C@@]3(OC)C2OC(C)=O)[C@]14C (stereo not given in full) | 1.025 ± 0.0071 | 0.916 ± 0.013 | 0.9595 ± 0.00071 | 0.883 ± 0.065 | 0.903 ± 0.016
14 | CC(C)=CCc1c(O)cc2occ(-c3ccc4c(c3)OCO4)c(=O)c2c1O | 1 ± 0.12 | 1.05 ± 0.071 | 0.972 ± 0.018 | 1.02 ± 0.1 | 0.902 ± 0.45
15 | CO/N=C1\C[C@]2(C[C@@H]3C[C@@H](C/C=C(\C)C[C@@H](C)/C=C/C=C4\CO[C@@H]5[C@H](O)C(C)=C[C@@H](C(=O)O3)[C@]45O)O2)O[C@H](/C(C)=C/C(C)C)[C@H]1C | 0.891 ± 0.0092 | 0.921 ± 0.019 | 0.896 ± 0.042 | 0.939 ± 0.24 | 0.932 ± 0.11
16 | CCOC(=O)CCC(=O)O[C@H]1[C@H](O[C@@H]2[C@@H](C)[C@H](O[C@H]3C[C@@](C)(OC)[C@@H](O)[C@H](C)O3)[C@@H](C)C(=O)O[C@H](CC)[C@@](C)(O)[C@H](O)[C@@H](C)C(=O)[C@H](C)C[C@@]2(C)O)O[C@H](C)C[C@@H]1N(C)C | 1.065 ± 0.0071 | 1.01 ± 0.096 | 1.01 ± 0.021 | 1.005 ± 0.0071 | 0.94 ± 0.025
17 | CC(=O)O[C@]1(C)CC[C@@]23C[C@H]1C(C)(C)[C@@H]2CC[C@H]3C | 0.986 ± 0.035 | 0.918 ± 0.033 | 1 ± 0.067 | 1.05 ± 0.086 | 0.934 ± 0.017
18 | Cc1c(NC(=O)c2cccnc2)c(=O)n(-c2ccccc2)n1C | 1.01 | 1.1 ± 0.042 | 0.981 ± 0.015 | 1.06 ± 0.17 | 1 ± 0.037
19 | CC1CC2C3CCC4=CC(=O)C=CC4(C)C3(F)C(O)CC2(C)C1C(=O)CO (stereo not given) | 0.954 ± 0.033 | 0.895 ± 0.043 | 0.939 ± 0.026 | 1.05 | 1.04 ± 0.057
20 | Nc1c2c(nc3ccccc13)CCCC2O (stereo not given) | 1.01 ± 0.018 | 1.12 ± 0.028 | 0.954 ± 0.021 | 0.932 ± 0.016 | 0.931 ± 0.03
21 | O=[N+]([O-])c1cccc2cn[nH]c12 | 1.015 ± 0.0071 | 0.987 ± 0.076 | 0.962 ± 0.047 | 1.1 ± 0.042 | 1.14 ± 0.021
22 | C[N+](C)(C)CCO.[Cl-] | 0.975 ± 0.0071 | 1.01 ± 0.068 | 0.929 ± 0.045 | 1.03 ± 0.021 | 1.1 ± 0.042
23 | COc1cc2nc(N3CCN(C(=O)c4ccco4)CC3)nc(N)c2cc1OC | 1.01 ± 0.097 | 1.02 ± 0.036 | 1.01 ± 0.018 | 1.11 ± 0.014 | 1.09 ± 0.028
24 | O=C(O)c1cn(C2CC2)c2cc(N3CCNCC3)c(F)cc2c1=O | 0.964 ± 0.037 | 0.988 ± 0.015 | 1.03 ± 0.021 | 1.05 ± 0.078 | 1.07 ± 0.014
25 | NCCC(=O)N[C@@H](Cc1c[nH]cn1)C(=O)O | 1.08 ± 0.064 | 1.04 ± 0.021 | 1.01 ± 0.016 | 1.24 ± 0.092 | 1.17 ± 0.11
26 | C[C@@H]1O[C@@H]1P(=O)(O)O | 1.04 | 0.995 ± 0.15 | 1.06 ± 0.028 | 1.03 ± 0.028 | 0.997 ± 0.22
27 | COc1cccc2c(C)cc(=O)[nH]c12 | 1.05 ± 0.15 | 1.07 ± 0.11 | 1.02 ± 0.09 | 1.05 ± 0.064 | 1.11 ± 0.085
28 | COc1ccc(-c2oc3cc(OC)c(OC)c(OC)c3c(=O)c2OC)cc1 | 0.978 ± 0.06 | 0.918 ± 0.06 | 1.02 ± 0.021 | 1.055 ± 0.0071 | 0.917 ± 0.087
29 | Nc1nccs1 | 0.985 ± 0.079 | 1 ± 0.14 | 1.02 ± 0.033 | 1.06 ± 0.13 | 0.986 ± 0.021
